# mHTT CaM bind: disrupts binding of mutant huntingtin to calmodulin | AlphaScreen His-mHTT/GST-CaM binding, luminescence | inhibition, % at 15 µM | hit rate 3.6% among 190,000 | P42858;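 also: 0% = both proteins with DMSO and 100% = one protein alone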
# Pf apPOL block: Pf-apPOL DNA polymerase inhibition; hit rate 0.25% among 210,000; Recombinant Pf-apPOL, molecular beacon fluorescence, 1.5 h; inhibition, % at 10 µM
# Numbers without * were called inactive; · = not tested or not shown. Shown are actives, neighbours in structure and some others; about 3.6% of the full set was active somewhere. Rule as the data show it: active = inhibition above about 50%; inactive = the rest.
SMILES,mHTT CaM bind,Pf apPOL block
CC12CCC3C(CCC4CCCCC43C)C1CC(c1nc3ccccc3[nH]1)=C2O (stereo not drawn),-1,-1
Cn1nc(-c2nc(C3CC3)no2)c2c1CCN(C(=O)Nc1ccccc1)C2,12,0
Cc1ccc(C2C(=C(O)c3ccc(Cl)cc3)C(=O)C(=O)N2CCCN(C)C)o1 (stereo not drawn),0,2
Cc1cc(=O)n(CC(=O)Nc2ccc(Br)cc2)c(N2CCCCC2)n1,-16,-1
COCCN=C1Nc2ccccc2CNC12CCN(C(=O)c1c[nH]c3ccccc13)C2 (stereo not drawn),32,-2
Cc1ccnc(NC(c2ccc(F)cc2)c2ccc3cccnc3c2O)c1 (stereo not drawn),98*,2
CN(CC(=O)N1CCCCCC1)S(=O)(=O)c1ccc2[nH]c3c(c2c1)CCCC3,14,-7
COC(=O)c1ccc(C(=O)OC)c(NC(=O)N2CC3CCCN3c3ccccc32)c1 (stereo not drawn),58*,0
COc1ccc(C(=O)NCCC(=O)NCC(OC)OC)cc1OC,3,-2
C=CCOc1ccccc1/C=c1\sc2nc(-c3cccs3)nn2c1=O,7,-3
COc1ccc(C)cc1-n1cnc2cc(C(=O)NC3CCCCC3C)ccc21 (stereo not drawn),66*,-2
COc1cc(CN2CCN(c3cc(C)ccc3C)CC2)cc(OC)c1OC,10,-2
COc1ccc(C(CC(=O)N2CCCC2)c2c(OC)cc(OC)c3c(-c4ccccc4)cc(=O)oc23)cc1 (stereo not drawn),81*,16
Cc1ccc(N(C)C(=O)C2CCCN(c3ncnc4c3nc3n4CCCCC3)C2)cc1C (stereo not drawn),39,4
O=C(O)CCCC(=O)Nc1nccs1,3,6
COc1cccc(-c2coc3c2c(C)cc2oc(=O)c4c(c23)CCC4)c1,-2,8
Cc1ccnc(N2CCCC(C(=O)NCCCN3CCCc4ccccc43)C2)n1 (stereo not drawn),52*,6
O=S(=O)(c1ccc2nc(-c3ccccc3)[nH]c2c1)N1CCOCC1,4,-5
CC(C)Cc1nc(SCC(=O)Nc2ccccc2)n[nH]1,-4,2
O=C(Nc1ccc(C(F)(F)F)cc1)C(NS(=O)(=O)c1cccs1)c1ccccc1 (stereo not drawn),84*,-1
Cc1nc(-c2ccc(F)cc2)sc1C(=O)NC(C)C,-3,0
Cc1ccc(-n2cnc(C(=O)N3CCCCC3C)n2)cc1 (stereo not drawn),3,-4
Cn1nc(-c2nc(-c3ccccc3)no2)c2c1CCN(C(=O)c1ccc(F)c(F)c1)C2,10,1
O=C(CCCOc1ccc(Cl)cc1)Nc1nccs1,-4,52*
COCCC1CCN(C(=O)c2ccc(C(F)(F)F)cc2)CC1,3,-3
SMILES,mHTT CaM bind,Pf apPOL block
O=C(c1ccc(C(F)(F)F)cc1)N1CCC(=O)N([C@H](COCc2ccc(C(F)(F)F)cc2)Cc2ccccc2)CC1,99*,-1
CCC1Oc2ccc(Cl)cc2N(CC(=O)NCCOC)C1=O (stereo not drawn),-8,-14
CC1(C)CC(=O)C2=C(C1)Nc1ccccc1NC2c1ccc(-c2ccc([N+](=O)[O-])cc2Cl)o1 (stereo not drawn),50,-3
COc1ccccc1/C=C1/N=C(c2ccco2)OC1=O,10,-1
O=C1C(=Cc2ccccc2)Oc2c1ccc1c2CN(Cc2cccnc2)CO1,41,-26
COc1ccc(-c2nc(C)c3c(n2)N(Cc2cccnc2)C(=O)C3)cc1,-3,3
CCn1c(N2CCC(C(=O)NCc3cccc(Cl)c3)CC2)cc(=O)n(C)c1=O,59*,-2
O=[N+]([O-])c1cccc(N=Cc2nc(-c3ccccc3Br)oc2O)c1,6,2
COc1ccc(CC(=O)Nc2nnc(-c3ccc(C)cc3)s2)cc1OC,-13,-6
CCN1CCn2cc(C(=O)NCc3ccc(C(F)(F)F)cc3)nc2C1,97*,-13
O=C1C2C(c3cccc(/C=C/c4ccccc4)c3)CC=CC2C(c2ccc3ccccc3c2)N1Cc1ccccc1 (stereo not drawn),-6,-5
N#C/C(=C\c1ccccc1[N+](=O)[O-])c1nc(-c2ccc3c(c2)OCO3)cs1,9,-3
N#CC1=C(N)Oc2n[nH]c(-c3ccccc3)c2C1c1ccc2c(c1[N+](=O)[O-])OCO2 (stereo not drawn),51*,-4
Cc1cc(C(=O)O[C@H]2[C@H](Cc3ccccc3)NS(=O)(=O)[C@H]3C[C@@H]4C=C[C@]23O4)ccc1[N+](=O)[O-],17,-8
Oc1c(C=Nc2ccc(Br)cc2)[nH]c2ccc(Br)c(Cl)c12,58*,-7
COc1ccc(C(NC(=O)c2cccc(OC)c2)c2cc(Cl)c3cccnc3c2O)cc1 (stereo not drawn),28,-1
CCc1ccccc1NC(=O)c1ccc2[nH]c3c(c2c1)CN(C(C)=O)CC3,22,-1
O=C(C1COc2ccccc2O1)N1CCCC(COCc2ccccc2)C1 (stereo not drawn),6,-7
Cc1ccc2ncc3c(=O)n(CC(=O)Nc4cccc(F)c4)[nH]c3c2c1,81*,0
COc1ccc(Cl)cc1NC(=O)CSc1nnc(-c2c[nH]c3ccccc23)n1C,55*,-12
COc1ccc(C2C=C(c3ccc(Cl)cc3)Nc3nc(CCCO)nn32)cc1OC (stereo not drawn),52*,12
O=C(Cc1nc(-c2ccccc2)n[nH]1)NC1CCCCC1,6,-6

# Compound activity deposited in PubChem by University of Kansas High Throughput Screening Laboratory.
